G9a block – inhibitors of human histone lysine methyltransferase G9a | Q96KQ7 | G9a H3K9 monomethylation, AlphaScreen, 2 h | Potency, µM (titrated, usually from 102 µM), without a hit: at the top dose activity, negative = inhibition, most hits filed as inhibitors | 350,000 compounds, 8.8% hits | AID 504332; note: potency is the fitted concentration of half-maximal effect; % is set by controls: 0 for no effect and ±100 for the full control effect; nearly all actives have a fitted effect of over 75% in size
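Step 1: enzyme (final 20 nM) with compound, 15 min RT. Step 2: substrate peptide 500 nM and SAM 20 uM, 2 h RT. Step 3: anti-H3K9me1 antibody and AlphaScreen beads, 10 min, then plate read.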
JMJD2A Tudor – blocks the human JMJD2A Tudor domain. O75164. AlphaScreen JMJD2A-Tudor / H3K4me3 peptide binding. Potency, µM (top dose mostly 114 µM), inactives show top-dose activity change, negative = inhibition, most hits filed as inhibitors. 390,000 compounds, 4.4% hits. AID 504339; note: potency is the fitted concentration of half-maximal effect; % is set by controls: 0 for no effect and ±100 for the full control effect; nearly all actives have a fitted effect of over 50% in size
HP1b binding inh – blocks HP1-beta chromodomain binding to methylated histone tails | P83916 | 390,000 compounds, 0.56% hits | Potency, µM (titrated, usually from 114 µM), inactives show at the highest dose activity change, negative = inhibition, usual class: inhibitors | AlphaScreen HP1-beta / biotin-H3K9me3 peptide binding | AID 540317; note: potency is the fitted concentration of half-maximal effect; nearly all actives have a fitted effect of over 70% in size
Target sequence (P83916 whole entry, looked up): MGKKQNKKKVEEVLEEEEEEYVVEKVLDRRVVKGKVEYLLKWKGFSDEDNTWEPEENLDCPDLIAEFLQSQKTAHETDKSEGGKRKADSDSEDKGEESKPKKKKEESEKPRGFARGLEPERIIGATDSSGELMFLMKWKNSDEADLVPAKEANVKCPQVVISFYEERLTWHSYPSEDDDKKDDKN
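Compound inhibition of the preformed complex between 50 nM HP1-beta and 50 nM biotinylated H3K9me3 peptide was read by AlphaScreen. Buffer was PBS pH 7.4 with 0.01% Tween-20. Incubations ran 30 min at room temperature, with 10 ug/mL donor/acceptor beads.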
BAZ2B inh – blocks human BAZ2B; 360,000 compounds, 4.4% hits; Potency, µM (doses to about 114 µM), for the others: top-dose activity change, negative = inhibition, hits mostly inhibitors; AlphaScreen BAZ2B-H3K14Ac peptide displacement; Q9UIF8; AID 504333; note: potency is the fitted concentration of half-maximal effect; % is set by controls: 0 for no effect and ±100 for the full control effect; nearly all actives have a fitted effect of over 60% in size
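BAZ2B 50 nM plus b-H3(5-23)K14Ac 50 nM, PBS pH 7.4/0.01% Tween-20, 30 min RT; compound added (max 110 uM), 30 min RT; streptavidin donor/Ni-chelate acceptor beads 10 ug/mL final, 20 min dark; AlphaScreen read.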
PI5P4Ka inh – inhibitors of human PI5P4K alpha; PI5P4Kalpha enzyme, ADP-Glo luminescence, 60 min; active compounds read low; 330,000 compounds, 1.2% hits; max response, %; P48426; active = max response of -50% or lower; inconclusive = between -30% and -50%; inactive = -30% or higher; note: value at the top dose of about 77 µM; % is set by controls: 0 for no effect and ±100 for the full control effect
Target sequence (P48426 whole entry, looked up): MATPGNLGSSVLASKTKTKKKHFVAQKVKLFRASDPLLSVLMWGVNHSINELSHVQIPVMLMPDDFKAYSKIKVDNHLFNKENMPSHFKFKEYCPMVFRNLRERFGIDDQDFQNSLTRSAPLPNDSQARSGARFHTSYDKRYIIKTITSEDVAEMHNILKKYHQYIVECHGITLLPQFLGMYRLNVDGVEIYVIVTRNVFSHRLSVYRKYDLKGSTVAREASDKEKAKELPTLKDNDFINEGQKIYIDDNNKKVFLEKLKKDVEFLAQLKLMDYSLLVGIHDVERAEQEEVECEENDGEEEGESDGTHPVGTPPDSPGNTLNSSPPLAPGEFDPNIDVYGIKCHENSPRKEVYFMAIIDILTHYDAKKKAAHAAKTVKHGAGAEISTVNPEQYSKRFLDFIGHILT
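Compounds were pin-transferred onto PI5P4Kalpha and substrate in HEPES pH 7.4 buffer with EGTA, CHAPS and 5% DMSO. ATP (5 microM final) started the reaction, which ran 60 minutes at room temperature before ADP-Glo detection.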
L3MBTL1 inh – L3MBTL1 (human) inhibition; Q9Y468; AlphaScreen L3MBTL1–H3K9me1 peptide binding; Potency, µM (top dose mostly 57.1 µM), inactives show top-dose activity, negative = inhibition, hits mostly inhibitors; 230,000 compounds, 0.66% hits; AID 485360; note: potency is the fitted concentration of half-maximal effect; % is set by controls: 0 for no effect and ±100 for the full control effect; nearly all actives have a fitted effect of over 60% in size
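First, the protein-peptide complex forms for 30 min at room temperature (L3MBTL1 50 nM, biotinylated H3K9me1 peptide 75 nM). Next, compounds are pin-transferred and incubated 30 min. Finally, AlphaScreen beads are added and read after 30 min.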
* = called active by the depositor; ? = inconclusive; / = not tested or not shown; ! = not confirmed by another sample; [ ] = another dose, or the depositor's remark. An excerpt weighted towards active compounds, which were near 11% of everything screened. Unless noted, calls come from the whole dose curve; as a rule, active = well fitted inhibition curve with a large enough effect; inconclusive = small, poorly fitted or top-dose-only effect; inactive = no such curve, though single readings can be large or run the other way.

SMILES	G9a block	JMJD2A Tudor	HP1b binding inh	BAZ2B inh	PI5P4Ka inh	L3MBTL1 inh
O=C(NNC(=O)c1ccc(Br)cc1)c1ccncc1	-33.5%[0.501 µM]	4.3%	50.5%	-0.4%	2.8	-1.5%[2.29 µM]
O=C(Nc1ccc(N2CCCC2)cc1)c1cc2ccccc2o1	/	?	-12.4%	25.1µM*	-21.5	/
COc1cc(NC(=O)NCCn2nnc3cc(S(=O)(=O)N(C)C)ccc32)cc(OC)c1OC	1.9%[59 µM]	2.6%	22.9%	-11.7%	/	/
C#CCOCCOCCOCCNc1nc(N2CCN(C(=O)C([C@@H](C)CC)n3cc(C(N)CC(C)C)nn3)CC2)nc(N2CCN(C(=O)[C@H](CCC(=O)O)n3cc(C(N)CC(C)C)nn3)CC2)n1 (some centres undefined)	-39.2%[12.7 µM]	79.4µM*	20.5%	79.4µM*	0.6	-10.0%
CC(C)[C@H](NC(=O)C1CCN(S(=O)(=O)c2ccc(F)cc2)CC1)C(=O)NCc1ccco1	/	35.5µM*	-6.2%	-3.8%	-8.4	/
CCOC(=O)c1cccc(NC(=O)N2CC(CC)Oc3ccccc32)c1 (centres undefined)	-34.9%[59 µM]	-21.4%	25.3%	-3.1%	/	/
Cc1noc(C)c1-c1cncnc1N(C)Cc1ccco1	-26.0%[0.501 µM]	/	/	/	/	/
CC(C(=O)Nc1ccc2c(c1)OCO2)N(C)CC(=O)Nc1ccc(Cl)cc1 (centres undefined)	/	2.24µM*	?	/	-4.5	/
CC1CCN=C(N)S1 (centres undefined)	3.16µM*	-18.0%	20.7%	/	2.4	/
Cc1cccnc1NC(=S)NCCc1ccccc1	0.708µM*	20µM*	?	35.5µM*	-19.5	-23.7%
O=c1[nH]cnc2cc(Cl)ccc12	50.1µM*	7.6%[11.4 µM]	57.3%	1.3%	3.6	-7.3%
Cc1ccccc1CSc1ncc(CO)n1Cc1ccc(F)cc1	4.3%[59 µM]	-21.4%	6.9%[57 µM]	?	/	/
O=C(CN(c1ccc(Cl)cc1)S(=O)(=O)c1ccc(Cl)c([N+](=O)[O-])c1)NCCc1ccc(F)cc1	0.4%[59 µM]	-8.9%	31.8%	3.0%	21.8	3.1%
Cc1c(C(=O)O)sc2nc(/C=C/c3cccc(F)c3)[nH]c(=O)c12	2.8%	-3.0%	42.5%	?	-54.6*	/
Cn1c2cc(Br)sc2c2cnn(Cc3ccccc3F)c(=O)c21	/	0.7%	/	/	/	/
O=S(=O)(NCCc1nnc2ccc(SCc3c(F)cccc3Cl)nn12)c1ccccc1	-30.1%[59 µM]	-16.1%	23.7%	?	/	/
O=[N+]([O-])c1cccc(/C=N/n2cnnc2)c1O	14.7%[59 µM]	-16.0%	48.1%	-6.6%	?	-1.7%
COc1ccc(-c2cc(C(=O)O)c(C)o2)cc1OC	-0.4%[12.7 µM]	10.5%	32.9%	-16.0%	?	-1.0%
Fc1ccc(C[n+]2csc3ccccc32)cc1	?	?	14.9%	56.2µM*	-14.4	-6.5%
CCCN(C(=O)NCc1noc2ccc(C)cc12)c1ccc(Cl)c(Cl)c1	5.9%[59 µM]	25.6%	93.6%	3.1%	/	/
O=C(CN1CCC(C(=O)c2ccc3c(c2)OCCO3)CC1)NCc1ccccc1	-0.3%	-14.4%	-19.8%	-22.3%	0.8	/
COc1cc(/C=N/Nc2ccccc2C(F)(F)F)ccc1O	/	56.2µM*	?	-35.4%	1.7	-22.0%
COc1cc(/C=C2/C(=O)N(c3ccc(Br)cc3)N=C2C)cc([N+](=O)[O-])c1O	79.4µM*	/	/	-33.4%	/	/
COc1ccc(-c2csc(Nc3ccccc3)n2)cc1	-0.7%[12.7 µM]	-17.9%	?	?	32.5	-19.7%
COc1cccc(Cn2c(=O)c(C)nc3cnc(OCc4ccccc4)nc32)c1	14.5%[12.7 µM]	/	/	/	/	/
SMILES	G9a block	JMJD2A Tudor	HP1b binding inh	BAZ2B inh	PI5P4Ka inh	L3MBTL1 inh
CCc1cccc(NC(=O)Cn2c(=O)n(-c3ccccc3C)c(=O)c3c2c2cc(C)ccc2n3C)c1	0.7%[59 µM]	8.6%	34.5%	-8.7%	/	/
O=C(Nc1cccc(F)c1)c1ccc2c(c1)N(Cc1ccccc1)C(=O)c1ccccc1S2(=O)=O	5.7%[59 µM]	-9.3%	44.4%	-1.6%	/	/
CN(CCOc1ccc(F)cc1)Cc1ccccc1	10µM*	0.794µM*	?	50.1µM*	-12.1	-1.8%
Cc1sc2nc(CN3CCOCC3)nc(N3CCOCC3)c2c1C	3.55µM*	?	?	50.1µM*	2.5	/
COc1[nH]c(/N=C/c2ccccc2)c(C#N)c1C#N	3.16µM*	44.7µM*!	-32.4%	?	?	-6.7%
O=C(NCc1ccc(Cl)cc1)C(=O)Nc1ccc(Br)cc1	7.6%[59 µM]	-3.6%	43.6%	0.6%	/	/
O=C1COc2cc(S(=O)(=O)CCC(=O)N3CCN(c4ccccc4)CC3)c(Cl)cc2N1	-1.3%[59 µM]	-3.6%	20.9%	-10.3%	/	/
COc1ccc2nc(N3C(=O)C(O)=C(C(=O)c4ccco4)C3c3ccc(C)o3)sc2c1 (centres undefined)	25.1µM*	?	-22.6%	44.7µM*	-50.3*	-12.6%
O=C(NCCc1ccccc1Cl)c1ccc2c(c1)nc1n2CCCCC1	16.2%[59 µM]	-13.6%	15.6%[57 µM]	2.2%	/	/
CC(Nc1ccccc1)c1cc(Cl)ccc1O (centres undefined)	-10.5%[59 µM]	-27.0%	8.2%	-9.8%	-1.5	-3.0%
COc1ccc2[nH]cc(CCNc3ncnc4ccc(-c5ccc6c(c5)OCO6)cc34)c2c1	3.1%[0.501 µM]	/	/	/	/	/
CCNc1oc(-c2ccccc2F)nc1S(=O)(=O)c1ccccc1	44.7µM*	-8.9%	16.4%	-21.2%	-15.0	/
Cc1cc(=O)oc2cc(OCC(=O)NCCCn3ccnc3)ccc12	-7.4%[59 µM]	8.9%	24.8%	-19.2%	-0.8	/
Cc1cc(N/N=C(/CCC(=O)O)C(=O)O)nc2ccccc12	3.16µM*	?	35.2%	?	3.7	9.5%
CC(C)c1ccc(-c2cc(C(=O)NN3CCN(C)CC3)c3ccccc3n2)cc1	50.1µM*	?	-3.7%	-35.2%	2.2	-8.1%
O=C1c2ccccc2-c2onc3c(NCCO)cc(NC4CCCCC4)c1c23	2.24µM*	7.94µM*	?	3.55µM*	/	/
O=C1CN(C(=O)c2ccc(S(=O)(=O)N3CCCC3)cc2)C(c2ccc(F)cc2)c2cc(F)ccc2N1 (centres undefined)	3.9%[59 µM]	-16.4%	13.6%	-4.9%	/	/
C=CCOC(=O)C1=C(C)NC(SCC(=O)Nc2ccc(C)c(Cl)c2)=C(C#N)C1c1ccco1 (centres undefined)	-13.6%	-18.0%	32.8%	7.6%	3.2	1.9%
CCn1c(/C=C/c2c[nH]c3ccccc23)nc2ccccc2c1=O	1.6%	56.2µM*	-2.5%	-5.0%	1.0	7.3%
Cc1ccc(/C=N/n2c(-c3ccccn3)n[nH]c2=S)o1	3.16µM*	5.62µM*	?	5.01µM*	-6.9	?
COc1cccc(C2c3c(-c4ccccc4O)n[nH]c3C(=O)N2CCc2ccc(OC)c(OC)c2)c1 (centres undefined)	0.8%[59 µM]	?	3.4%	?	/	/

High-throughput results deposited in PubChem by National Center for Advancing Translational Sciences (NCATS).
